The values below come from PMC7862700, “An all-to-all approach to the identification of sequence-specific readers for epigenetic DNA modifications on cytosine”.

Holding throughout (experiment): DAPPL (digital affinity profiling via proximity ligation, sequencing); 10 mM Tris-HCl pH 7.5, 50 mM NaCl, 1 mM DTT, 4% glycerol, room temperature, 30 min; GST-TFs on glutathione beads, 16-mer random dsDNA library, 0.1% formaldehyde crosslink after washing; high values mean tight binding
Conditions in all cases: protein: recombinant; tags: N-terminal GST; dsDNA, one strand shown

Test [1] addresses T1, FLI1 (Homo sapiens, UniProt Q01543 1-452).
T1 sequence: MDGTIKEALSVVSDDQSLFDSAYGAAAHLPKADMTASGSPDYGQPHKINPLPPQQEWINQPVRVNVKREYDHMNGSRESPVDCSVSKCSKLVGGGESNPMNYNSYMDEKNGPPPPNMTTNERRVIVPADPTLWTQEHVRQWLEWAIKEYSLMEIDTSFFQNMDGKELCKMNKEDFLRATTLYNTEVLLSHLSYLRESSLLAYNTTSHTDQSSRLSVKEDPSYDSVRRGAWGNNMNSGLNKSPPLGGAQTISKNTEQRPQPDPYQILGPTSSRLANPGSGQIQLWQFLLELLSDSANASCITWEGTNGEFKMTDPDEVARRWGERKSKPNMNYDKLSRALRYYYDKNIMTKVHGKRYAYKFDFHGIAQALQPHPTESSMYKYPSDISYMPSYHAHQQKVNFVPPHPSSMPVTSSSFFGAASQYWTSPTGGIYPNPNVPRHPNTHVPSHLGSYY
The essentials:
(§1)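 Pools of DNA-barcoded human transcription factors, expressed in yeast as GST fusions on glutathione beads and combined with a tag-only sample, were incubated with 200 nmole of a 16-mer random double-stranded DNA library. Incubation took 30 min at room temperature in Tris/NaCl/DTT/glycerol buffer and was followed by washing, 0.1% formaldehyde crosslinking, proximity ligation (BsaI/T4 ligase, 1 h, 37 °C), PCR amplification and sequencing on an Illumina NextSeq500. Binding signal is the ratio of a hexamer's read frequency for a factor to its frequency for the tag-only sample.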

Test [2] addresses T2, ELK1 (Homo sapiens, UniProt P19419 1-428).
T2 sequence: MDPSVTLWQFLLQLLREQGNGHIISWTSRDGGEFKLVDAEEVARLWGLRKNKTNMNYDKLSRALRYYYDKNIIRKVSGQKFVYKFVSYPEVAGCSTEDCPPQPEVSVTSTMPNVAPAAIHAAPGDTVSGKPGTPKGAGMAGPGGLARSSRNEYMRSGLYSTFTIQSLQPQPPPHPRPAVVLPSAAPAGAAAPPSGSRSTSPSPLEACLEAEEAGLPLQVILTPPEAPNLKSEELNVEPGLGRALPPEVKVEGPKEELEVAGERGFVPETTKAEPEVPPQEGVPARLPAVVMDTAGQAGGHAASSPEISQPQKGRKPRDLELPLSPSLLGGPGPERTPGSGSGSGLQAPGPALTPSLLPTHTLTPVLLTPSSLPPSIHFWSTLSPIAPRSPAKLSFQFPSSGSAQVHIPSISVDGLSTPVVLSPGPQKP
In a few lines: as §1

Test [3] deals with T3, GABPA (Homo sapiens, UniProt Q06546 1-454).
T3 sequence: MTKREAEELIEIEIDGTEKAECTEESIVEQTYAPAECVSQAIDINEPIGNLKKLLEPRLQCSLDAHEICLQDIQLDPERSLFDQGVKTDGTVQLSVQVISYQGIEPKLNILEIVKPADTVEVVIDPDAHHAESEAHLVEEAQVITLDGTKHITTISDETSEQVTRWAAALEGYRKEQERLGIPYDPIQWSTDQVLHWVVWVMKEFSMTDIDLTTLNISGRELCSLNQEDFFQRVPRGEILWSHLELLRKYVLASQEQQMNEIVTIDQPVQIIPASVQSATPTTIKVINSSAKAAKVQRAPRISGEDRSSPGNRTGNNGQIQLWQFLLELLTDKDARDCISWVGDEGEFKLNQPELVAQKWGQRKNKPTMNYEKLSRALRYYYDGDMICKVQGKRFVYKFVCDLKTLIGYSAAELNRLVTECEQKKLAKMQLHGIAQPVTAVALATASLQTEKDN
In a few lines:
as §1

Test [4] has as its target T4, ERG (Homo sapiens, UniProt P11308 1-479).
T4 sequence: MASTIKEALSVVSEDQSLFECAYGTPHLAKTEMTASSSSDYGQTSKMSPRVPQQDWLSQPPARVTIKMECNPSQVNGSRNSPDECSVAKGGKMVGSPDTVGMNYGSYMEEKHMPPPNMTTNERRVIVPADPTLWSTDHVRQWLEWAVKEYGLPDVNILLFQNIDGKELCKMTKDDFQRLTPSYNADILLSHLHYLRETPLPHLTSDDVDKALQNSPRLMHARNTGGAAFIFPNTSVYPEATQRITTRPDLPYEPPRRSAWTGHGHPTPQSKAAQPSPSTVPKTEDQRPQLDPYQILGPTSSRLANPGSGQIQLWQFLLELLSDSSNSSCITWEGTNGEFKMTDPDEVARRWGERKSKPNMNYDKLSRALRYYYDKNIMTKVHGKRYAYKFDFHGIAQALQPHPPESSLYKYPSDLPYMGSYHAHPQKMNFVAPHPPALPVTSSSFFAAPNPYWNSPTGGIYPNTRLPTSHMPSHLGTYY
In a few lines:
as §1

Test [5] deals with ELF1 (Homo sapiens, UniProt P32519 1-619). In a few lines:
as §1

The target in test [6] is T5, EHF (Homo sapiens, UniProt Q9NZC4 1-300).
T5 sequence: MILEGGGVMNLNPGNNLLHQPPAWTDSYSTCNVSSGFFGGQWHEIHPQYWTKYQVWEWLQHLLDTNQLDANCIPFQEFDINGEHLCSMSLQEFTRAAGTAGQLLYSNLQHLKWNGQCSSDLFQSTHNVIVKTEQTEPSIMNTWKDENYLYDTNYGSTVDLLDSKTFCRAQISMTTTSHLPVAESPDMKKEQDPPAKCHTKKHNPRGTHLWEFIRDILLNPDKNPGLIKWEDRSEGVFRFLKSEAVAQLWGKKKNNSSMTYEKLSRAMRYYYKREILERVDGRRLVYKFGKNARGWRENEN
The essentials:
as §1

The target in test [7] is SPI1 (Homo sapiens, UniProt P17947 1-270). In a few lines: as §1
Test [8] concerns the target T6, FEV (Homo sapiens, UniProt Q99581 1-238).
T6 sequence: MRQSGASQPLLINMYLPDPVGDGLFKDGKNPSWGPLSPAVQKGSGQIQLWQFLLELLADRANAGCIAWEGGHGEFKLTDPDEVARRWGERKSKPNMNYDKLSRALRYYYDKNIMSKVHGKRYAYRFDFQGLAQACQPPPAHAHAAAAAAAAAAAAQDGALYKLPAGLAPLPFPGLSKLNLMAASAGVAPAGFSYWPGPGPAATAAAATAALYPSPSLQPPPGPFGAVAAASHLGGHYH
The essentials:
as §1

Test [9] addresses ETV5 (Homo sapiens, UniProt P41161 1-510). The essentials: as §1
The target in test [10] is T7, SPIC (Homo sapiens, UniProt Q8N5J4 1-248).
T7 sequence: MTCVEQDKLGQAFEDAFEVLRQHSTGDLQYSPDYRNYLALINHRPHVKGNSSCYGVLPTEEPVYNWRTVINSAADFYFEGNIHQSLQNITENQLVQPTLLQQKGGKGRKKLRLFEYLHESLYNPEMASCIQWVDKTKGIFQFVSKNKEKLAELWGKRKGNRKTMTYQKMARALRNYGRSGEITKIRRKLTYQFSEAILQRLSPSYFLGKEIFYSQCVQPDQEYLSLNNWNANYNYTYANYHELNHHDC
In a few lines:
as §1

In test [11] the target is ELF4 (Homo sapiens, UniProt Q99607 1-663). The essentials:
as §1

Test [12] addresses ETV1 (Homo sapiens, UniProt P50549 1-477). The essentials:
as §1

The target in test [13] is T8, ERF (Homo sapiens, UniProt P50548 1-548).
T8 sequence: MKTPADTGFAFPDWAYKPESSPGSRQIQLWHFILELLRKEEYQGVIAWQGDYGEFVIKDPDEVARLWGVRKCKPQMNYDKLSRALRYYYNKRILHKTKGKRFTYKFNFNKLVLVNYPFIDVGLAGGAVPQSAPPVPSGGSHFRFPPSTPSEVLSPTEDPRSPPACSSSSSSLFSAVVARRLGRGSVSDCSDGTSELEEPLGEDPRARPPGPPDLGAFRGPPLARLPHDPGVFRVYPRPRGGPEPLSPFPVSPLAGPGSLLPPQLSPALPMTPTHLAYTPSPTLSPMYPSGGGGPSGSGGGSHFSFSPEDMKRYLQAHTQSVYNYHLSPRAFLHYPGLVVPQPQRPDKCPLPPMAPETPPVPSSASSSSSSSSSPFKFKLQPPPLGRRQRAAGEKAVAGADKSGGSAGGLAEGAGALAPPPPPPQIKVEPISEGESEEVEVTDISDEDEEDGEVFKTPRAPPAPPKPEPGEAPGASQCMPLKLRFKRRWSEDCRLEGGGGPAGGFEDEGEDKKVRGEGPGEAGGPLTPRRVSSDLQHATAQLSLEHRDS
The essentials: as §1

The target in test [14] is T9, ETV3L (Homo sapiens, UniProt Q6ZN32 1-361).
T9 sequence: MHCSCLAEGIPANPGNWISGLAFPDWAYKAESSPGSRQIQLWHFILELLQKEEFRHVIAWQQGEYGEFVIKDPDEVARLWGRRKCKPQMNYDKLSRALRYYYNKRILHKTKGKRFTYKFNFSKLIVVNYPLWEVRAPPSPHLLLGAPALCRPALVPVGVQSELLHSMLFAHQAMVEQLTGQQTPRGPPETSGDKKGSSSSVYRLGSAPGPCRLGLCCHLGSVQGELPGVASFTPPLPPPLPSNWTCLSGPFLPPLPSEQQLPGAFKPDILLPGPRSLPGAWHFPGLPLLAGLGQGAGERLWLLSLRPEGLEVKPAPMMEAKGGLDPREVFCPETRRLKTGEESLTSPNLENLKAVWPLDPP
The essentials:
as §1

In test [15] the target is T10, ETS2 (Homo sapiens, UniProt P15036 1-469).
T10 sequence: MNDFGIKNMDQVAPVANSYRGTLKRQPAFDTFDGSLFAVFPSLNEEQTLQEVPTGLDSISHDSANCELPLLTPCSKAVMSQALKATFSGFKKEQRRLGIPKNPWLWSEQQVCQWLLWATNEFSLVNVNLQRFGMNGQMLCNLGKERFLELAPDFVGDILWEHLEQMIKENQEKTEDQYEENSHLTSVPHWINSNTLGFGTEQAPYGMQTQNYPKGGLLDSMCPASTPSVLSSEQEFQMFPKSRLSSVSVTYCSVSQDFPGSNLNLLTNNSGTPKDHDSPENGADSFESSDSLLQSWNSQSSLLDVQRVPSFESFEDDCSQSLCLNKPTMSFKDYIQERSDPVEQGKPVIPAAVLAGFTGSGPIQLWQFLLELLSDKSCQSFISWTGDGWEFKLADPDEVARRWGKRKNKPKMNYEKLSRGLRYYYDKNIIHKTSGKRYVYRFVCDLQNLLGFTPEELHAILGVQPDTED
The essentials:
as §1

Test [16] concerns the target T11, ELF5 (Homo sapiens, UniProt Q9UKW6-2 1-255).
T11 sequence: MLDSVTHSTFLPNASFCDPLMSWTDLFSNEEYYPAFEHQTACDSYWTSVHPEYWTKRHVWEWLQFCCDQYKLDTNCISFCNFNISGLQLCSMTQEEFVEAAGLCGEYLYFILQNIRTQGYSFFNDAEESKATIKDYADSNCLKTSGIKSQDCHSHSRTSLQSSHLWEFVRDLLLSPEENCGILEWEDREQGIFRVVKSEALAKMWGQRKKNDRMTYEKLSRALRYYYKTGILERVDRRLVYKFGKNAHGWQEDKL
The essentials:
as §1

The target in test [17] is T12, ETV3 (Homo sapiens, UniProt P41162-2 1-143).
T12 sequence: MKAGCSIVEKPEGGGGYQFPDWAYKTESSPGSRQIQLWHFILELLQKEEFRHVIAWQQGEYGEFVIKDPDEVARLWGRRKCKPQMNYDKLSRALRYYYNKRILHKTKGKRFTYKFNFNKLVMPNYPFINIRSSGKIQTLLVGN
The essentials:
as §1

In test [18] the target is ETV6 (Homo sapiens, UniProt P41212 1-452). In a few lines:
as §1

Sequence of ETV1 (P50549 whole entry): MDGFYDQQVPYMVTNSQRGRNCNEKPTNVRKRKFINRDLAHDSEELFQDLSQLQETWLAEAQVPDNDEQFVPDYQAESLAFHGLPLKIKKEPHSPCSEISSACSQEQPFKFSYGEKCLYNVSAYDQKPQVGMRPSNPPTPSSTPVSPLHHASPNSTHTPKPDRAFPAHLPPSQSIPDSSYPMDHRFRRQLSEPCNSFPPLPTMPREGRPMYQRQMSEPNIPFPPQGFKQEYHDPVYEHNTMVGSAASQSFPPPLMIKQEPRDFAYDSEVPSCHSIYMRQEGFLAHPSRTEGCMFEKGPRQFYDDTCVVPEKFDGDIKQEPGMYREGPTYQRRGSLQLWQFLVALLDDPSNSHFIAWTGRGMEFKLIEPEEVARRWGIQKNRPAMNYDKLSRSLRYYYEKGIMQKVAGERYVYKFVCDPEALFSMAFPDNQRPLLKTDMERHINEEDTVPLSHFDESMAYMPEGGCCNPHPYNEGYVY
Sequence of ELF1 (P32519 whole entry): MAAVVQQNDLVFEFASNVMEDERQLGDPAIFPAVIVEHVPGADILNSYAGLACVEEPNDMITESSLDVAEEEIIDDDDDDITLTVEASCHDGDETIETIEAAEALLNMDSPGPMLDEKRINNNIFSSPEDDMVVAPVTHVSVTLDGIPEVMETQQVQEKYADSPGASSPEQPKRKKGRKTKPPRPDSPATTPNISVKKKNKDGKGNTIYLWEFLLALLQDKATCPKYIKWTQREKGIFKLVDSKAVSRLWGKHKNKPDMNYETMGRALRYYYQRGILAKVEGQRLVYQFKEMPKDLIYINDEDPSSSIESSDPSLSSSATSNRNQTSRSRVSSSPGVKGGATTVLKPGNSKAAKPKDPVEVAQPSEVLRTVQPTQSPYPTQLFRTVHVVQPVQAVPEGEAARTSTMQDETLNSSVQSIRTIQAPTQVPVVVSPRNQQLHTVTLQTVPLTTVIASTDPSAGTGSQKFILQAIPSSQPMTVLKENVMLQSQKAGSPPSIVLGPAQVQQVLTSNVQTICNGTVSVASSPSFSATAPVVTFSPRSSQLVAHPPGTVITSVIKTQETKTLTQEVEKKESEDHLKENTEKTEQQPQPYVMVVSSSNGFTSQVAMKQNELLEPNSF
Sequence of ETV5 (P41161 whole entry): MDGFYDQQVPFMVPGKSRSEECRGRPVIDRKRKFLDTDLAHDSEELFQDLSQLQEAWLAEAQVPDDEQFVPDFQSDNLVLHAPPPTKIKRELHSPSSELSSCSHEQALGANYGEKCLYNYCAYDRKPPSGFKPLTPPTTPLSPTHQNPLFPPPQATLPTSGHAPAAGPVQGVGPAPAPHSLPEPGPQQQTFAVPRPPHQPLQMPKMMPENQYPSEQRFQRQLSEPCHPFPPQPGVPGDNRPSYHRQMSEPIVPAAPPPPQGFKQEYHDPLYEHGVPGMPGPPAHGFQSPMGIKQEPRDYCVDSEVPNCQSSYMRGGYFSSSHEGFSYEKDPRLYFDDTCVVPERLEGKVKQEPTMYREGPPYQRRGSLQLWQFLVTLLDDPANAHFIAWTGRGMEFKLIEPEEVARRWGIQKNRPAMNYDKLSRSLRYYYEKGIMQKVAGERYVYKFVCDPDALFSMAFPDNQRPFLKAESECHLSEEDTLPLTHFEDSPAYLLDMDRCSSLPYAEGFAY
Sequence of ETV6 (P41212 whole entry): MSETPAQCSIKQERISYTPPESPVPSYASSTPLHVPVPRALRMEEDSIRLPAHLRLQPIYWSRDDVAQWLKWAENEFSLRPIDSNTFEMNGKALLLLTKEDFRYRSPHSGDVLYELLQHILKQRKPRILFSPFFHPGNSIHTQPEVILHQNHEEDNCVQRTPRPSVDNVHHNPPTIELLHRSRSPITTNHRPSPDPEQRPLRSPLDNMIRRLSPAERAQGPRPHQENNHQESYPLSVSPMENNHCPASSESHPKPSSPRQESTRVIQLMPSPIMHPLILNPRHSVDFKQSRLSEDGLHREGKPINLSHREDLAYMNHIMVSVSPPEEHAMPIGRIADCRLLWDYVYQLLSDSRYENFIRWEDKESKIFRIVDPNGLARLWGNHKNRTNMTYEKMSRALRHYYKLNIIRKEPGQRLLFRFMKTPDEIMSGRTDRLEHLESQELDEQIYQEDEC
Sequence of ELF4 (Q99607 whole entry): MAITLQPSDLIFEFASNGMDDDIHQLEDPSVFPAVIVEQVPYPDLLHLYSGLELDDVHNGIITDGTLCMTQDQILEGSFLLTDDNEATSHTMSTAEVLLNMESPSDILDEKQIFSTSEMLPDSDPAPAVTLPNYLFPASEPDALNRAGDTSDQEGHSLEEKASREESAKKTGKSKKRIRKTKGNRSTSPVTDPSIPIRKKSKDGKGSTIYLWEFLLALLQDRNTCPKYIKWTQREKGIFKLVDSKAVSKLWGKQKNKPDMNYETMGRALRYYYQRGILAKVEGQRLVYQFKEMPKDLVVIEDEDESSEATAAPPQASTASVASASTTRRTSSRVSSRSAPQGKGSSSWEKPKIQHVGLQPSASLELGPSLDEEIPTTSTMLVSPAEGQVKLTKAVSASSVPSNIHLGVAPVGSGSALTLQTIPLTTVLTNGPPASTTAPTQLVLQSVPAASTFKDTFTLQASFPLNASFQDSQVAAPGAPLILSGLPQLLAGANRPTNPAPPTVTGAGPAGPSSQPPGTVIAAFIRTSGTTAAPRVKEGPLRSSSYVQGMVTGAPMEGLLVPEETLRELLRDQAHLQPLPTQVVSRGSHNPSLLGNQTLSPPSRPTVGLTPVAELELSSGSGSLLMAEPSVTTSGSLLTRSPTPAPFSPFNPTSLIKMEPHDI

In the case of GCCGCC, the binding signal in test [1] was 1.21 fold enrichment (6-mer frequency, TF over GST control); in test [2], 1.1 fold enrichment (6-mer frequency, TF over GST control); in [3] it was 1.16 fold enrichment (6-mer frequency, TF over GST control); in test [4], 1.02 fold enrichment (6-mer frequency, TF over GST control); in [5], 1 fold enrichment (6-mer frequency, TF over GST control); in test [6], 1.05 fold enrichment (6-mer frequency, TF over GST control). The binding signal is 1.13 fold enrichment (6-mer frequency, TF over GST control) in test [7]; 1.05 fold enrichment (6-mer frequency, TF over GST control) in test [8]; 1.04 fold enrichment (6-mer frequency, TF over GST control) in test [9]; 1.03 fold enrichment (6-mer frequency, TF over GST control) in test [10]; 1.08 fold enrichment (6-mer frequency, TF over GST control) in test [11]; 1.12 fold enrichment (6-mer frequency, TF over GST control) in test [12]. Further, the binding signal in [13] is 1.03 fold enrichment (6-mer frequency, TF over GST control); in [14], 1 fold enrichment (6-mer frequency, TF over GST control); in test [15], 1.01 fold enrichment (6-mer frequency, TF over GST control); in [16] it was 1.01 fold enrichment (6-mer frequency, TF over GST control); in test [17], 1.11 fold enrichment (6-mer frequency, TF over GST control); in [18], 1.02 fold enrichment (6-mer frequency, TF over GST control).
